High-throughput results as filed in PubChem BioAssay.
Abs 340nm: compound light absorbance at 340 nm, profiling panel, artefact control, biochemical, MLSMR library, data from PS, PMK, MK assays | compound absorbance at 340 nm, fold over control | fold change at 10 µM | 65,000 tested, under 10 active | AID 708, 2007;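 active = at 10 µM dose, initial 340 nm absorbance at least 2 fold that of control wells; inactive = change under 2 fold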;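 also: initial absorbance extrapolated from kinetic A340 decline of NADH oxidation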
Spn MK inh: S. pneumoniae MK inhibitors, primary screen, biochemical, PK/LDH-coupled NADH absorbance; AID 555, 2006; 0.48% of 65,000 active; inhibition, % at 10 µM; purified MK, PK/LDH-coupled NADH absorbance 340 nm;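 active = ranked among the strongest by inhibition in the single 10 µM screen, a fixed top-ranked set picked for dose follow-up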
NADH coupling: inhibitors of PK/LDH coupling enzymes, profiling panel, artefact control, biochemical, MLSMR library. coupled PK/LDH NADH assays, four targets. IC50, µM (highest dose often 10 µM). 0.02% of 65,000 active;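 active = single-dose screening hits from any of four coupled enzyme assays that gave an IC50 when retested across doses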;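 also: the DPM-DC format reads NADH fluorescence rather than 340 nm absorbance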
Spn DPM-DC inh: S. pneumoniae DPM-DC inhibitors, primary screen, biochemical, PK/LDH-coupled NADH fluorescence. AID 556, 2006. 0.49% of 65,000 active. calls only at 10 µM. purified DPM-DC. diphosphomevalonate decarboxylase (Streptococcus pneumoniae D39);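 active = the 320 compounds with the highest percent inhibition in the single-dose primary screen, excluding strongly autofluorescent ones, cut at about 32% in these data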;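 also: kinetic rate of NADH fluorescence loss reporting ADP formed by the decarboxylase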
PMK inhibit: S. pneumoniae PMK inhibitors, primary screen, biochemical, mevalonate pathway, pilot trial included. purified PMK, PK/LDH-coupled NADH absorbance 340 nm. AID 539, 2006. phosphomevalonate kinase (Streptococcus pneumoniae D39). 0.49% of 65,000 active. inhibition, % at 10 µM;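 active = top-ranked compounds by inhibition in the single 10 µM screen, taking a fixed number of the strongest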
Autofluor 339: intrinsic fluorescence of library compounds, ex339/em460 – biochemical, MLSMR library, data from DPM-DC assay, artefact control, profiling panel; compound autofluorescence, ex339/em460 nm, NADH buffer; hits give high values; 1 = no-compound wells, NADH background; fluorescence fold increase at 10 µM; 5.5% of 65,000 active; AID 709, 2007;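 active = at 10 µM, mean starting fluorescence two-fold or more over control wells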;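 also: signal is the first read of a kinetic run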
Hits are given with their value; - = inactive; . = no result shown; + = active, no number. Only some compounds are listed: those with a hit (about 6.3% of all), similar ones and a draw of the others.

SMILES	Abs 340nm	Spn MK inh	NADH coupling	Spn DPM-DC inh	PMK inhibit	Autofluor 339
O=C(CN1C(=O)c2cccc3cccc1c23)N1CCN(c2cccc(Cl)c2)CC1	-	-	-	-	-	2.4
Cc1oc(-c2ccc(Cl)cc2)nc1CN1CCCC(C(=O)N2CCN(C(=O)c3ccco3)CC2)C1 (stereo not given)	-	-	-	-	-	-
COc1cc(COCC(O)CN2CCOCC2)cc(OC)c1OC (stereo not given)	-	-	-	-	-	-
c1ccc2c(c1)nnn2Cc1nnc2sc(-c3ccc4c(c3)OCCO4)nn12	-	-	-	+	-	2.93
CSc1nc2[nH]c3c(c2c2nnnn12)CCCC3	-	-	-	.	-	2.3
COc1cc2c(C#N)c(N3CCOCC3)nc(N)c2c(N)n1	-	-	-	.	-	3.4
CCn1c(-c2ccc(N)cc2)nc2ccccc21	-	-	-	-	-	-
O=C(CCN1C(=O)c2ccccc2C1=O)NC1=NCCS1	-	-	-	-	51	-
Cc1ccc2[nH]c(-c3ccccc3)cc(=O)c2c1	-	-	-	.	-	2.2
Cc1cc2oc(=O)c3c(c2cc1OCc1nn[nH]n1)CCCC3	-	-	-	.	-	3.3
O=c1oc(-c2cccs2)nc2sc3c(c12)CCCCC3	-	-	-	.	-	2.1
O=C(Nc1cccc2c1C(=O)NC2=O)c1ccc(S(=O)(=O)N2CCCC2)cc1	-	-	-	-	-	2.34
O=C(Nc1ccc2c(c1)oc1ccccc12)c1ccc2c(c1)OCO2	-	-	-	-	-	-
CN1CCN(C(=O)CSc2nc(-c3cccs3)ccc2C#N)CC1	-	-	-	.	-	2.3
O=C(Nc1ccc(-c2noc(CCc3ccccc3)n2)cc1)c1cccnc1	-	-	-	-	-	-
O=C(Nc1ccc2nn(-c3ccccc3)nc2c1)c1ccc2c(c1)OCCO2	-	-	-	.	-	2.19
COCCNC(=O)c1cc2c(=O)n3cccc(C)c3nc2n1C	-	-	-	.	-	2.1
Brc1ccccc1Cn1c(-c2cncs2)nc2ccccc21	-	-	-	-	-	-
Cc1ccc(C)c(-c2nc3ccc(N)cc3[nH]2)c1	-	-	-	.	-	3
COc1ccc(CCN2C(=O)CC(C(N)=O)SC2=Nc2ccccc2)cc1OC (stereo not given)	-	-	-	-	-	-
Cc1c(C)c2ccc(OCc3ccc(C(=O)O)o3)c(C)c2oc1=O	-	-	-	.	-	3.89
COC(=O)C(NS(C)(=O)=O)(c1c(C)[nH]c2ccccc12)C(F)(F)F (stereo not given)	-	-	-	-	-	-
CCOC(=O)c1cc(=O)n2[nH]c(-c3ccc(C)cc3)cc2n1	-	-	-	.	-	3.9
O=C(NC1CCCCC1)C1CC(=O)N(c2ccc(Cl)cc2)C1 (stereo not given)	-	-	-	-	28.0	-
CN1C(=O)c2ccccc2C(C(=O)O)C1c1cccc(F)c1 (stereo not given)	-	-	-	-	-	-
SMILES	Abs 340nm	Spn MK inh	NADH coupling	Spn DPM-DC inh	PMK inhibit	Autofluor 339
O=C(Nc1cccc(NC(=O)c2ccc(Br)o2)n1)c1ccc(Br)o1	-	-	-	-	-	-
CCCCn1nnnc1SCC(=O)Nc1ccc2c(c1)OCO2	-	-	-	-	-	-
CN1CCN(CCNC(=O)c2cc3c(=O)n(C)c4ccccc4c3n2C)CC1	-	-	-	+	-	-
COc1ccc(-c2csc(/C(C#N)=C(\O)CSc3nccn3C)n2)cc1OC	-	-	-	-	-	-
CCc1cc2c(=O)c(-c3nc4ccccc4[nH]3)coc2c(CN2CCC(C)CC2)c1O	-	-	-	-	-	-
CCCOc1ccc(-c2nnc(-c3ccco3)o2)cc1	-	-	-	-	-	2.2
Cc1ccc2cc3cc(C(=O)NCc4ccc5c(c4)OCO5)oc3nc2c1	-	-	-	.	-	5.2
CCn1c(=O)c2cc(C(=O)NCc3cccs3)sc2c2ccccc21	-	-	-	-	-	-
CCOc1ccc(Nc2nc(Cc3nnc(SCC(N)=O)o3)cs2)cc1	-	-	-	-	28.0	-
COc1cc2c(C#N)c(N3CCCCC3)nc(N)c2c(N)n1	-	-	-	.	-	5.1
COc1ccc(-c2cc(C(F)(F)F)nc(SCCC(=O)N3CCOCC3)n2)cc1	-	-	-	-	-	2
CCOC(=O)c1[nH]c2cc3c(cc2c1NC(=O)CN1CCC(C)CC1)OCO3	-	-	-	.	-	2.27
Cc1ccc(S(=O)(=O)c2cc3c(=O)n4cccc(C)c4nc3n(CC3CCCO3)c2=N)cc1 (stereo not given)	-	-	-	-	-	-
O=C(NCCN1CCN(C(=O)c2cc3ccccc3oc2=O)CC1)c1cc2ccccc2oc1=O	-	-	-	-	-	-
Cc1ccc(-c2cc(C(F)(F)F)n3ncc(C(=O)N4CCN(C)CC4)c3n2)cc1	-	-	-	-	-	-
CCOC(=O)C1CCN(c2nc(-c3ccccc3)nc3c2oc2ccccc23)CC1	-	-	-	-	-	2.1
CC1(c2ccncc2)Nc2ccccc2-c2nc3ccccc3n21 (stereo not given)	-	-	-	-	-	-
O=C(c1cccc2ccccc12)N1CCN(CC2CC=CCC2)CC1 (stereo not given)	-	-	-	-	-	-
Cc1cnc(-c2nnc(N(C)C(=O)C3CCCO3)s2)cn1 (stereo not given)	-	-	-	-	-	2.3
CCCCn1c(Cl)nc2c1c(=O)n(C)c(=O)n2C	-	40	-	-	-	-
COCc1cc(C)nc(N)c1C#N	-	-	-	.	-	-
CSc1cccc(NS(=O)(=O)c2ccc3c(c2)oc(=O)n3C)c1	-	-	-	-	-	-
CCNc1cc2n(c(=O)n1)CCc1cc(OC)c(OC)cc1-2	-	-	-	-	-	2.7
FC(F)(F)c1cc(-c2ccco2)nc(-n2nc(C(F)(F)F)cc2C2CC2)n1	-	-	-	-	-	3.4
COc1ccc2[nH]c(=O)c(CN(CCN3CCCC3)C(=O)Nc3ccccc3Cl)cc2c1	-	-	-	-	-	3.2
SMILES	Abs 340nm	Spn MK inh	NADH coupling	Spn DPM-DC inh	PMK inhibit	Autofluor 339
CCOC(=O)c1c(NC(=O)CSc2nnnn2CC)sc(C)c1C	-	-	-	-	-	-
CCCCNC(=O)CSc1nc2ccc(N3CCOCC3)cc2c(=O)n1CCc1ccccc1	-	-	-	-	-	2.34
CC1Cc2ccccc2N1C(=O)Cn1c(=O)oc2cc(S(=O)(=O)N3CCCCC3)ccc21 (stereo not given)	-	-	-	-	-	-
Cc1ncsc1CCSc1nc2ccccc2c(=O)n1C	-	-	-	-	-	-
COc1ccc2[nH]c(C(=O)O)c(CCNC(C)=O)c2c1	-	-	-	-	-	2.5
COc1ccc2c(CC(=O)OCC(=O)c3ccc(F)cc3)coc2c1	-	-	-	-	-	-
COc1ccc2c(c1)c(=O)oc1cc(OCC(=O)N3CCC(C)CC3)ccc12	-	-	-	.	-	3.5
CCCOc1ccccc1-c1nc2c([nH]1)c(=O)[nH]c(=O)n2C	-	-	-	.	-	3.7
